A number with no mark means an inactive call. Records with an inconclusive call do not appear. Calls of active or inactive are those of the source. Unless noted, calls come from the whole dose curve; as a rule, active = well fitted curve in the direction sought with a large enough effect in the repeat runs; inconclusive = weak or mixed curves; inactive = no such curve, though single readings can be large; an effect the other way counts as inactive or inconclusive.

The nature of assay [1]: qHTS assay for small molecule agonists of the p53 signaling pathway (AID 651631; calls by dose curve; note: nearly all actives have a fitted effect of over 15% in size). In a few lines: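 Stably transfected HCT-116 cells (beta-lactamase behind p53 response elements) get compounds after a 5 h settling period; 16 h later at 37 °C, FRET substrate is loaded and fluorescence read after 2 h.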
On the technique in general: qHTS replaces the single test concentration by a dilution series.

The nature of assay [2]: qHTS assay for small molecules that induce genotoxicity in human embryonic kidney cells expressing luciferase-tagged ATAD5 (AID 651632). Note: nearly all actives have a fitted effect of over 15% in size. Note: potency is the fitted concentration of half-maximal effect. In a few lines:
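Cells were seeded at 2,000 per well, dosed with compound, and incubated 16 hr at 37C in 5% CO2. Luciferase activity was then quantified after a 30 min room-temperature incubation with Amplite.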

A short description of assay [3]: qHTS assay for small molecule agonists of the p53 signaling pathway - cell viability (AID 651633; calls by dose curve;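 note: p53RE-bla HCT reporter cells with a stable beta-lactamase p53 reporter; series mostly up to about 83 µM; nearly all actives have a fitted effect of over 30% in size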). In a few lines: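 p53RE-bla cells, seeded at 4,000 per well and rested 5 h at 37 C/5% CO2, received compounds in DMSO for 16 h at 37 C. CellTiter-Glo was then added, and luminescence was read after 30 min at room temperature to gauge cytotoxicity.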
Assay [4] can be described thus: qHTS assay for small molecules that induce genotoxicity in human embryonic kidney cells expressing luciferase-tagged ATAD5 - cell viability (AID 651634; calls by dose curve; note: nearly all actives have a fitted effect of over 25% in size). The method, boiled down: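 Cells (HEK293T, luciferase-tagged ATAD5) are seeded at 2,000 per well, dosed with compound or DMSO vehicle, and incubated 15.5 hr at 37C and 5% CO2. CellTiter-Fluor is added for 30 min before fluorescence is measured.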

Assay [5] is described as follows: qHTS assay for small molecule disruptors of the mitochondrial membrane potential - cell viability (AID 720634; calls by dose curve;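 note: human HepG2 liver cancer cells; series mostly up to about 83 µM; nearly all actives have a fitted effect of over 20% in size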). In a few lines: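 Cytotoxicity was measured by ATP quantitation in HepG2 wells that had first been treated with compound for 1 hr and stained with m-MPI dye; CellTiter-Glo incubation was 30 min at room temperature.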
A short description of assay [6]: qHTS assay to test for compound auto fluorescence at 590 nm (red) in HepG2 cells (AID 720674). In a few lines:
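Rose Bengal sodium served as the red fluorophore standard. HepG2 monolayers (overnight attachment, MEM with 10% FBS) were exposed to test compounds for 1 hr at 37 C and read at Ex 540/Em 590 nm.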

A short description of assay [7]: qHTS assay to test for compound auto fluorescence at 535 nm (green) in HepG2 cells (AID 720675).
Assay [8] in a line: qHTS assay to test for compound auto fluorescence at 460 nm (blue) in HEK293 cells (AID 720678). In a few lines: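 Blue read-out at excitation 405 nm and emission 460 nm follows overnight compound exposure of HEK293 cells at 37C in 5% CO2. Activity is given as auto fluorescence equivalency to triamterene.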
Assay [9] is described as follows: qHTS assay to test for compound auto fluorescence at 590 nm (red) in HEK293 cells (AID 720679). The method, boiled down: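 Red channel, Ex/Em 540/590nm; signal expressed as equivalency to Rose Bengal sodium. HEK293, 2,000 cells/well, 10% dialyzed FBS; 23 nL compound pinned after 4-5 hr attachment; overnight 37C/5% CO2 before reading.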
The nature of assay [10]: qHTS assay for small molecule disruptors of the mitochondrial membrane potential (AID 720635). In a few lines:
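HepG2 cells (2,000/well) attached overnight at 37C, then took compound for 1 hr at 37C, 5% CO2. Mito-MPS dye was added for 30 min; fluorescence was read at 490/535 nm (monomers) and 540/590 nm (aggregates).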
% is set by controls: 0 for no effect and ±100 for the full control effect.

On to `CCCCOCCOC(=O)CCCCCCCCC(=O)OCCOCCCC`, for which the Potency entry in [1], in assay [2], in assay [3] and in [4] was “inactive” in each case. Further, the call in assay [5], in [6], in assay [7], in [8] and in assay [9] was inactive.
Regarding `Cc1ccc(C(=O)c2ccccc2)cc1`, the Potency entry in [1], in assay [2], in [3] and in assay [4] was “inactive” each time. Further, the call in assay [5], in [6], in assay [7], in [8] and in assay [9] was inactive.
As to `CCCn1cc[n+](C)c1C`, the Potency result in assay [1], in [2], in assay [3] and in assay [4] was “inactive” in each case. The outcome in [5], in assay [6], in assay [7], in assay [8] and in [9] was inactive.
Take `COc1cc(C)nc(-n2nc(C)cc2OC)n1`: the Potency entry in assay [1], in assay [2], in assay [3] and in assay [4] was “inactive” throughout. For the same compound, in assay [5], the call was inactive. Further, the fluorescence, relative to Rose Bengal in assay [6] is -0.559% [at 18.6 µM]. In [7], the fluorescence, % of fluorescein control is 0.0331% [at 18.6 µM]. Further, the fluorescence, % of triamterene in assay [8] is 0.0208% [at 18.6 µM]. Further, the fluorescence, % of fluorescent control in assay [9] was -0.0061% [at 18.6 µM].
On to `O=[N+]([O-])c1ccc(/C=N\O)o1`, for which the Potency entry in assay [1], in assay [2], in assay [3] and in [4] was “inactive” each time. Besides, the compound was called inactive in [5], in [6], in [7], in [8] and in assay [9].
With `C[N+]1(C)CCCC(OC(=O)C(O)(c2ccccc2)c2ccccc2)C1` (configuration not stated), the Potency result in assay [1], in assay [2], in [3], in assay [4] and in assay [10] was “inactive” each time. Also, the fluorescence, relative to Rose Bengal in assay [6] was 0.011% [at 18.6 µM]. Further, the fluorescence, % of fluorescein control in assay [7] is -0.152% [at 18.6 µM]. The fluorescence, % of triamterene in assay [8] is 0.0818% [at 18.6 µM]. For the same compound, the fluorescence, % of fluorescent control in [9] is 0.215% [at 18.6 µM].
Regarding `CCCCCCCCCCCCCCC(=O)O`, the Potency result in assay [1], in assay [2], in assay [3] and in [10] was “inactive” each time. In addition, the result in assay [5], in [6], in assay [7], in [8] and in assay [9] was inactive.
Consider `CCOC(=O)COC(=O)c1ccccc1C(=O)OCC`, for which the Potency entry in [1], in assay [2], in assay [3] and in assay [4] was “inactive” each time. For the same compound, the outcome in assay [6], in assay [7], in assay [8] and in assay [9] was inactive.
In the case of `CC1=NN(c2cc(S(=O)(=O)O)ccc2Cl)C(=O)C1N=Nc1ccccc1` (configuration not stated), the Potency entry in assay [1], in assay [2] and in [3] was “inactive” each time. In addition, the call in assay [5], in assay [6], in assay [7], in assay [8] and in assay [9] was inactive.
With `CCOC(=O)CCC(=O)OCC`, the Potency entry in [1], in assay [2], in assay [3] and in [4] was “inactive” in each case. Moreover, the compound was called inactive in assay [6], in assay [7], in [8] and in assay [9].
With `CC(C(=O)O)c1cccc(Oc2ccccc2)c1` (configuration not stated), the Potency entry in assay [1], in [2], in assay [3], in assay [4] and in [10] was “inactive” each time. Also, the fluorescence, relative to Rose Bengal in assay [6] was -0.601% [at 18.6 µM]. Besides, the fluorescence, % of fluorescein control in [7] was 0.0036% [at 18.6 µM]. The fluorescence, % of triamterene in assay [8] was 0.0483% [at 18.6 µM]. Further, the fluorescence, % of fluorescent control in assay [9] was -0.0737% [at 18.6 µM].
For `CCN[C@@H]1C[C@H](N)[C@@H](OC2OC(CN)=CCC2N)[C@H](O)[C@H]1O[C@H]1OC[C@](C)(O)[C@H](NC)[C@H]1O` (some centres not stated), the Potency entry in [1], in assay [2], in assay [3], in [4] and in [10] was “inactive” throughout. Besides, the result in [6], in assay [7], in [8] and in [9] was inactive.
Consider `CC1=NS(=O)(=O)c2cc(Cl)ccc2N1`, for which the Potency result in assay [1], in [2], in assay [3] and in assay [4] was “inactive” throughout. Besides, the result in [6], in assay [7], in assay [8] and in assay [9] was inactive.
Regarding `c1ccc(Cc2ccccc2)cc1`, the Potency result in assay [1], in assay [2], in assay [3] and in assay [4] was “inactive” each time. Moreover, the outcome in [6], in assay [7], in [8] and in [9] was inactive.
For `CC1(C)OC[C@@H](COC(=O)CCc2ccc(OC[C@@H](O)CNCCNC(=O)N3CCOCC3)cc2)O1`, the Potency result in [1], in assay [2], in assay [3] and in [4] was “inactive” in each case. The call in assay [6], in assay [7], in assay [8] and in assay [9] was inactive.
Turning to `CC[C@H]1OC(=O)[C@H](C)[C@@H](O[C@H]2C[C@@](C)(OC)[C@@H](O)[C@H](C)O2)[C@H](C)[C@@H](O[C@@H]2O[C@H](C)C[C@H](N(C)C)[C@H]2O)[C@](C)(OC)C[C@@H](C)C(=O)[C@H](C)[C@@H](O)[C@]1(C)O`, the Potency entry in assay [1], in assay [2], in assay [4] and in assay [10] was “inactive” in each case. Further, the outcome in assay [5], in [6], in assay [7], in [8] and in assay [9] was inactive.
With `COc1cc(-c2ccc(=O)[nH]n2)ccc1OC(F)F`, the Potency result in assay [1], in [3] and in assay [4] was “inactive” each time. The Potency in assay [2] is 13.3 µM (active). In addition, the compound was called inactive in assay [5], in assay [7], in assay [8] and in [9].
For the compound `CO[Si](C)(OC)c1ccccc1`, the Potency entry in assay [1], in assay [2], in [3] and in assay [4] was “inactive” in each case. Besides, the result in assay [6], in assay [7], in assay [8] and in assay [9] was inactive.
Turning to `C=CC(C)(CCC=C(C)C)OC(=O)CC` (configuration not stated), the Potency result in [1], in assay [2], in [3] and in [4] was “inactive” in each case. In addition, the result in assay [5], in assay [7], in [8] and in assay [9] was inactive.
Regarding `O=C(c1ccccc1)C1(O)CCCCC1`, the Potency entry in [1], in assay [2], in [3], in assay [4] and in [10] was “inactive” in each case. Also, the result in assay [6], in assay [7], in assay [8] and in assay [9] was inactive.
With `COCCOC[C@H](CC1(C(=O)NC2CCC(C(=O)O)CC2)CCCC1)C(=O)Oc1ccc2c(c1)CCC2` (some centres not stated), the Potency entry in assay [1], in [2], in [4] and in assay [10] was “inactive” in each case. The outcome in [5], in assay [6], in assay [7], in [8] and in assay [9] was inactive.
In the case of `CC(C)C1CCC(O)CC1` (configuration not stated), the Potency entry in [1], in assay [2], in [3] and in assay [4] was “inactive” in each case. Also, the call in assay [7], in assay [8] and in assay [9] was inactive.

The values above are taken from PubChem BioAssay (Tox21).
